The values that follow come from PubChem BioAssay.

SMILES strings stand for the structures. Active and inactive are the calls of the source.

Assay [1] can be described thus: compound effects on lung adenocarcinoma cell viability – A549, calcein-AM fluorescence, 48 h, basal, profiling panel (AID 1162). The note with it: higher = more signal.
The nature of assay [2]: compound effects on differentiated 3T3-L1 adipocyte viability – cell-based, 3T3-L1 adipocytes, calcein-AM fluorescence, 48 h, basal, profiling panel (AID 1163). The note with it: 3T3-L1 adipocytes viability, higher = more signal.
The nature of assay [3]: compound effects on hepatocellular carcinoma cell viability – HepG2, calcein-AM fluorescence, 48 h, basal, profiling panel (AID 1164). The settings on record: higher = more signal.
Assay [4] is described as follows: compound effects on multiple myeloma cell viability – MM1S, calcein-AM fluorescence, 48 h, basal, profiling panel (AID 1165).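 Note: viability of MM1S multiple myeloma cells under basal unstimulated conditions.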 The settings on record: higher = more signal.
Assay [5] is described as follows: calcein-AM signal in unstimulated myeloma cells – cell-based, calcein-AM fluorescence, 48 h, PK04 Diversity Set, profiling panel (AID 1166).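 Note: cells grown under basal conditions without added stimulus.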 The settings on record: RPMI8226 myeloma viability, higher = more signal.
Assay [6] is described as follows: JC-1 mitochondrial signal, unstimulated HepG2 cells – cell-based, JC-1 fluorescence, 24 h, 100 nL compound, profiling panel (AID 1167). The note with it: HepG2 mitochondrial potential, higher = more signal.
A short description of assay [7]: JC-1 mitochondrial signal, unstimulated adipocytes – cell-based, JC-1 fluorescence, 3T3-L1 adipocytes, 24 h, 100 nL compound, profiling panel (AID 1168). The note with it: JC-1 mitochondrial fluorescence, higher = more signal, called active from +8 up or from −8 down.
Assay [8] in a line: JC-1 mitochondrial signal, unstimulated myeloma cells – cell-based, JC-1 fluorescence, RPMI8226, 24 h, 100 nL compound, profiling panel (AID 1169). The settings on record: JC-1 mitochondrial potential fluorescence, higher = more signal.
Assay [9] in a line: JC-1 mitochondrial signal, unstimulated MM1S myeloma – cell-based, JC-1 fluorescence, 24 h, 100 nL compound, profiling panel (AID 1170). The note with it: MM1S mitochondrial potential, higher = more signal.
The nature of assay [10]: resazurin metabolic signal in A549 cells – cell-based, resazurin fluorescence, 24 h, PK04 Diversity Set, profiling panel (AID 1171). The note with it: A549 viability, higher = more signal, called active from +8 up or from −8 down.
Note: test concentration not given here.

Consider `COc1ccc(C(O)C2C=CC3C(=O)N(c4ccccc4)C(=O)C3N2Nc2ccccc2)c2ccccc12` (stereo not given), for which the z-score is -0.308 in assay [1]; -2.02 in assay [2]; 0.407 in assay [3]; -0.174 in [4]; -0.858 in [5]; -1.37 in [6]. Further, the z-score was -0.849 (inactive) in assay [7], -0.86 in assay [8], -0.978 in assay [9] and -0.301 (inactive) in [10].

As for `NC(=O)NCC#Cc1ccc2c(c1)[C@]1(C(=O)N2)[C@H](C(=O)NC[C@H](O)c2ccccc2)[C@H]2C(=O)O[C@H](c3ccccc3)[C@H](c3ccccc3)N2[C@@H]1c1ccccc1OCCO`, the z-score in [1] was -0.321; in [2], 1.02; in [3], -0.252; in assay [4], 0.325; in assay [5], -0.636; in assay [6], -1.64. In addition, the z-score in assay [7] is 1.34 (inactive); in [8] it was -0.0808; in assay [9], -1.01; in [10], 1.02 (inactive).

Consider `CC(C)C(=C=CC[C@H](O)c1ccccc1OCCO)CCO`, for which the z-score in [1] was -0.417; in [2], -1.06; in [3] it was -0.07; in assay [4], -0.256; in [5], -1.56; in assay [6] it was -0.926. The z-score is -0.318 (inactive) in assay [7], -0.424 in [8], -0.305 in assay [9] and -0.245 (inactive) in [10].

On to `C[N+](C)(C)CCCC[C@@H]1NC(=O)[C@@H]2C[C@H](C(=O)NCCCCCCNC(=O)CS)[C@H](c3cccc(OCCO)c3)N2C1=O`, for which the z-score is -0.14 in [1]; -0.0406 in assay [2]; 1.5 in assay [3]; 0.954 in assay [4]; 0.186 in [5]; 1.53 in [6]. Further, the z-score is 0.215 (inactive) in assay [7], 0.476 in assay [8], -0.677 in [9] and -0.333 (inactive) in assay [10].

Turning to `Cc1ccc(S[C@]2(C(=O)NCC(C)C)CC(=O)N(Cc3ccccc3)[C@@H]2c2ccc(CO)cc2)cc1`, the z-score is 0.204 in [1]; 0.38 in [2]; -0.056 in assay [3]; -1.32 in assay [4]; -0.152 in [5]; -0.135 in assay [6]. The z-score in assay [7] is -0.239 (inactive); in assay [8] it was 0.205; in assay [9], 0.435; in [10], 1.23 (inactive).

For the compound `O=C1C2C=CC(C(O)C3CC=CCC3)N(n3cnnc3)C2C(=O)N1Cc1ccccc1` (stereo not given), the z-score is -0.563 in assay [1]; -0.801 in [2]; 0.253 in assay [3]; -0.379 in [4]; -0.255 in assay [5]; -0.937 in [6]. In addition, the z-score in assay [7] is -0.132 (inactive); in [8], 0.46; in assay [9] it was -0.109; in assay [10] it was -0.62 (inactive).

Regarding `COCCCNC(=O)[C@@]1(Sc2ccc(C)cc2)CC(=O)N(Cc2ccccc2)[C@@H]1c1ccc(CO)cc1`, the z-score in assay [1] was -0.837; in [2], 0.0417; in [3], -0.543; in assay [4] it was -0.0185; in assay [5], 0.381; in assay [6], -0.658. For the same compound, the z-score is -0.265 (inactive) in assay [7], 0.216 in assay [8], -1.38 in [9] and 1.28 (inactive) in assay [10].

Regarding `C#C[C@H](O[Si](C#CCCCCCC)(C(C)C)C(C)C)c1ccccc1`, the z-score in [1] is 0.303; in [2] it was 0.102; in [3], -0.616; in [4] it was 0.665; in assay [5] it was 0.528; in [6] it was 0.0244. Moreover, the z-score in assay [7] was -0.324 (inactive); in assay [8], 0.179; in assay [9], -0.772; in assay [10] it was 0.815 (inactive).

In the case of `[N-]=[N+]=NCc1ccccc1C[C@]1(C(=O)NCC(O)CO)COC(c2ccc(OCCCO)cc2)=N1` (stereo not given in full), the z-score in [1] is -0.226; in assay [2] it was -0.314; in assay [3], 0.0226; in assay [4], -1.02; in assay [5], -1.29; in [6], -0.727. The z-score is -0.491 (inactive) in assay [7], -1.26 in assay [8], -0.714 in assay [9] and 2.56 (inactive) in assay [10].

Regarding `COCCOC(=O)N1C(=O)[C@@]2(c3cc(C#CCC(C(=O)OC)C(=O)OC)ccc31)[C@H](c1ccccc1OCCO)N1[C@H](c3ccccc3)[C@H](c3ccccc3)OC(=O)[C@H]1[C@@H]2C(=O)Nc1nc2ccccc2s1`, the z-score is 1.7 in assay [1]; 0.321 in [2]; 1.4 in assay [3]; -0.569 in [4]; -0.922 in assay [5]; -2.31 in assay [6]. Further, the z-score in assay [7] was 0.844 (inactive); in assay [8], -0.76; in assay [9], -0.578; in [10], -0.0543 (inactive).

With `[N-]=[N+]=NCc1ccccc1C[C@]1(C(=O)N2CCOCC2)N=C(c2ccc(OCCCO)cc2)O[C@H]1c1ccccc1`, the z-score in [1] was -0.55; in assay [2], -0.0649; in assay [3], -1.56; in assay [4] it was -2.06; in assay [5] it was -4.4; in assay [6], -0.155. In addition, the z-score in assay [7] is -0.296 (inactive); in [8], -1.16; in [9] it was -2.08; in [10], -0.832 (inactive).

Consider `COC(=O)c1c(CC[C@@H](CO)NC(=O)Nc2ncn[nH]2)oc(C(=O)Cc2ccccc2)c1C(=O)OC`, for which the z-score is -0.0782 in assay [1]; -0.927 in [2]; -0.314 in assay [3]; 0.226 in assay [4]; 0.343 in assay [5]; -0.808 in assay [6]. Also, the z-score in [7] is 0.765 (inactive); in [8], 0.0444; in [9], -0.286; in assay [10], 0.199 (inactive).

Turning to `CCCCC(=O)N(Cc1ccccc1F)[C@@H]1CC(C(=O)NCCO)=C[C@H](Oc2c(I)cc(CO)cc2OC)[C@H]1O`, the z-score in assay [1] is -0.435; in [2], 1.65; in assay [3], -0.765; in [4], 0.364; in [5], -1.7; in [6], 0.197. The z-score was -0.916 (inactive) in [7], -0.325 in assay [8], -0.0648 in assay [9] and -0.873 (inactive) in [10].

Regarding `O=C1C2C=CC(C(O)c3ccccn3)N(Nc3ccccc3F)C2C(=O)N1c1ccccc1` (stereo not given), the z-score in assay [1] was -0.922; in [2] it was -1.12; in [3] it was 1.04; in [4], -0.211; in assay [5] it was -0.217; in assay [6] it was -0.793. Besides, the z-score in assay [7] was 0.608 (inactive); in [8], -0.196; in assay [9] it was -0.541; in assay [10] it was -0.52 (inactive).

In the case of `O=P(NCC1(CC2(c3ccccc3)CO2)CC1)(c1ccccc1)c1ccccc1` (stereo not given), the z-score is -1.08 in assay [1]; -0.933 in [2]; 0.676 in [3]; 0.116 in [4]; 0.0906 in assay [5]; -0.187 in assay [6]. Besides, the z-score in [7] was 0.48 (inactive); in [8] it was 0.125; in [9], -0.792; in assay [10] it was 0.316 (inactive).

With `C[N+](C)(C)CCCC[C@@H]1NC(=O)[C@H]2C[C@@H](C(=O)O)[C@@H](c3cccc(OCCO)c3)N2C1=O`, the z-score was 0.244 in assay [1]; -0.552 in assay [2]; 0.438 in [3]; 0.797 in [4]; 0.91 in assay [5]; 2.37 in assay [6]. Besides, the z-score was -0.448 (inactive) in assay [7], -0.741 in assay [8], -0.631 in [9] and -0.141 (inactive) in assay [10].

For `COc1ccc(C#Cc2ccc3c(c2)[C@]2(C(=O)N3)[C@H](c3ccc(OCCO)cc3)N3[C@H](c4ccccc4)[C@H](c4ccccc4)OC(=O)[C@H]3[C@@H]2C(=O)Nc2nc3ccccc3s2)cc1`, the z-score was 1.47 in [1]; 0.292 in [2]; 0.891 in assay [3]; -1.69 in [4]; -1.37 in assay [5]; -2.95 in assay [6]. The z-score is 6.28 (inactive) in [7], -1.3 in [8], -1.71 in assay [9] and -1.23 (inactive) in assay [10].

For the compound `C=CCC(OC(C)=O)[C@@H]1[C@@H](N(Cc2ccc(-c3cccc(C(F)(F)F)c3)o2)C(=O)Cc2ccc(OC)cc2)c2cc(OCCCO)ccc2N1C(=O)Cc1ccc(OC)cc1` (stereo not given in full), the z-score was 1.92 in assay [1]; 1.38 in assay [2]; 0.641 in assay [3]; 0.018 in assay [4]; -1.02 in assay [5]; 2.08 in [6]. The z-score in assay [7] is -0.709 (inactive); in assay [8], -0.804; in [9], -0.757; in assay [10], 0.139 (inactive).

Turning to `CC[C@@H]1C=C(C(=O)O)[C@H](c2ccc(C(C)C)cc2)N1S(=O)(=O)c1ccc(C)cc1`, the z-score was -0.658 in [1]; -0.178 in assay [2]; -0.391 in assay [3]; -0.683 in assay [4]; -0.251 in assay [5]; -0.961 in assay [6]. Also, the z-score was 0.495 (inactive) in assay [7], -0.971 in assay [8], -0.574 in [9] and -0.42 (inactive) in [10].

As to `Oc1ccc2cc[n+](Cc3cccc(OC(F)(F)F)c3)cc2c1`, the z-score in assay [1] was 0.609; in assay [2] it was 0.128; in assay [3] it was 0.577; in assay [4] it was 0.683; in [5], -0.592; in assay [6], 0.303. Moreover, the z-score is 0.339 (inactive) in assay [7], 0.593 in assay [8], -0.862 in [9] and -1.81 (inactive) in assay [10].

With `C=CC[C@]1(C(=O)O)N=C(c2ccc(OCCCO)cc2)O[C@H]1c1ccccc1CN=[N+]=[N-]`, the z-score in [1] is 1.32; in assay [2], -1.06; in [3], 0.243; in [4], 0.869; in [5] it was 0.293; in assay [6] it was -0.131. Moreover, the z-score in assay [7] was 0.0284 (inactive); in [8], -0.57; in [9], -0.587; in assay [10], -0.506 (inactive).

For the compound `COc1ccc([Si](C)(C)[C@@H]2[C@@H](CCO)O[C@]3(C(=O)N(Cc4ccc(N5C(=O)c6cccc7cccc5c67)cc4)c4ccccc43)[C@H]2C)cc1`, the z-score in [1] is -0.35; in assay [2] it was -0.903; in assay [3], -3.63; in [4] it was -1.6; in assay [5] it was -4.12; in assay [6], 0.00779. Also, the z-score was 1.89 (inactive) in assay [7], -1.11 in assay [8], -1.15 in assay [9] and -1.43 (inactive) in assay [10].
